Reference: the supplement of paper PMC11732987, “Enantioselective OTUD7B fragment discovery through chemoproteomics screening and high-throughput optimisation” (Communications Chemistry, 2025)

How the values were obtained:
Assay in all cases: log2 ratio of Biotin-Ahx-Ub-VS probe labelling (fragment/DMSO); higher = less target engagement (more negative = stronger competition), active = hit call of the paper (q ≤ 0.05, log2 ratio ≤ -1)
Settings in all cases: compound concentration: 200 uM; treatment time: 3 h
USP42 = molecular target: T1, USP42 (UniProt Q9H9J4)
T1 sequence (whole entry): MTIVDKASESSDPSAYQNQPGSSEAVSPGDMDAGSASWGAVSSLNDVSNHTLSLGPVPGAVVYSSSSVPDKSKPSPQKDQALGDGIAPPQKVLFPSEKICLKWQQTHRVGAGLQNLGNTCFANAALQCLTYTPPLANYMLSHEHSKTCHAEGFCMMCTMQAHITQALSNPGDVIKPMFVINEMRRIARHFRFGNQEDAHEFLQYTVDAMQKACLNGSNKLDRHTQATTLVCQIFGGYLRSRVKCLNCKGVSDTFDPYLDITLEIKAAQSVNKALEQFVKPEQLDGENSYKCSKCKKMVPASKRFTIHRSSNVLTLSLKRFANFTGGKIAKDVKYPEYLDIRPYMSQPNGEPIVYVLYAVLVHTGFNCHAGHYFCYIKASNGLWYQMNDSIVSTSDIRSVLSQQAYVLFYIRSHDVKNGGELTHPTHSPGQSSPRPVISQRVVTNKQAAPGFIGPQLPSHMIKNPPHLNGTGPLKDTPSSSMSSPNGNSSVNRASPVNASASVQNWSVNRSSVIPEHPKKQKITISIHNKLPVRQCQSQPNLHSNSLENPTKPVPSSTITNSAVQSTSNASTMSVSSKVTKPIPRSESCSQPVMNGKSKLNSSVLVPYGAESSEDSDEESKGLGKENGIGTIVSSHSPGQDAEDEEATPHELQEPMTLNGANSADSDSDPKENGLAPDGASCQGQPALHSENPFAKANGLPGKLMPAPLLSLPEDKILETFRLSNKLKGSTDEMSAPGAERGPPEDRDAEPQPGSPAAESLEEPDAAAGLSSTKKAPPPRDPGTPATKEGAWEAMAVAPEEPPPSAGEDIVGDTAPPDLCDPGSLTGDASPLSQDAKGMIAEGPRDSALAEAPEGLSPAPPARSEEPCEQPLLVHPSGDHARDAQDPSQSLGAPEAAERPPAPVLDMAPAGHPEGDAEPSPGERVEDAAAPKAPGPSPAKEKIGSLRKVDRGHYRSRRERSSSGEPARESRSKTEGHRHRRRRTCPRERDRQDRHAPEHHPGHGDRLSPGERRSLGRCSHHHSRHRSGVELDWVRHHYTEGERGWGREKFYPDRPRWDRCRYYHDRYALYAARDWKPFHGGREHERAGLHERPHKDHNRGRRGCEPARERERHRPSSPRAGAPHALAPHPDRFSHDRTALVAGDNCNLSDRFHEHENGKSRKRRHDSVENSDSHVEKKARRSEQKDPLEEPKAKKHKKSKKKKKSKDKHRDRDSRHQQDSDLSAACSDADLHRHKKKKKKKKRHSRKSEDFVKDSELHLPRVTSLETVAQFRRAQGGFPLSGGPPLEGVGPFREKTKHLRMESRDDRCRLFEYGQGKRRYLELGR
How it was run: (§1)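 Each value is an average log2 ratio of fragment to vehicle, tested by unpaired t-test. The underlying Spectronaut label-free quantities were global-median-normalised, and only proteins with ≥2 unique peptides were included. Triplicate HEK293T lysate samples (495 µg) were exposed to fragment at 200 µM or vehicle for 3 h, then to Biotin-Ahx-Ub-VS at 0.5 µM final for 1 h, before NeutrAvidin enrichment of labelled DUBs, LysC and trypsin digestion, and diaPASEF LC-MS/MS.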

USP46 = USP46 (UniProt P62068)
Sequence of USP46 (P62068 whole entry): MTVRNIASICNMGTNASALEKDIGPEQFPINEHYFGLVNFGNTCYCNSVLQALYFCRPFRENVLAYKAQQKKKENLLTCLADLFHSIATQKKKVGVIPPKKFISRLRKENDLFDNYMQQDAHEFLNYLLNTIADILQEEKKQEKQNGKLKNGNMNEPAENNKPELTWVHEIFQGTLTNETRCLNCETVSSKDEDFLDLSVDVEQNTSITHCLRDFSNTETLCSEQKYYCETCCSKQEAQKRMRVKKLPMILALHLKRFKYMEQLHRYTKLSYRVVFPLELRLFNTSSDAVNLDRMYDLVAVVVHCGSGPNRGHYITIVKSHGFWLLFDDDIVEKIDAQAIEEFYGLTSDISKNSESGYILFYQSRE
How it was run: as §1

USP47 = molecular target: T2, USP47 (UniProt Q96K76)
T2 sequence (whole entry): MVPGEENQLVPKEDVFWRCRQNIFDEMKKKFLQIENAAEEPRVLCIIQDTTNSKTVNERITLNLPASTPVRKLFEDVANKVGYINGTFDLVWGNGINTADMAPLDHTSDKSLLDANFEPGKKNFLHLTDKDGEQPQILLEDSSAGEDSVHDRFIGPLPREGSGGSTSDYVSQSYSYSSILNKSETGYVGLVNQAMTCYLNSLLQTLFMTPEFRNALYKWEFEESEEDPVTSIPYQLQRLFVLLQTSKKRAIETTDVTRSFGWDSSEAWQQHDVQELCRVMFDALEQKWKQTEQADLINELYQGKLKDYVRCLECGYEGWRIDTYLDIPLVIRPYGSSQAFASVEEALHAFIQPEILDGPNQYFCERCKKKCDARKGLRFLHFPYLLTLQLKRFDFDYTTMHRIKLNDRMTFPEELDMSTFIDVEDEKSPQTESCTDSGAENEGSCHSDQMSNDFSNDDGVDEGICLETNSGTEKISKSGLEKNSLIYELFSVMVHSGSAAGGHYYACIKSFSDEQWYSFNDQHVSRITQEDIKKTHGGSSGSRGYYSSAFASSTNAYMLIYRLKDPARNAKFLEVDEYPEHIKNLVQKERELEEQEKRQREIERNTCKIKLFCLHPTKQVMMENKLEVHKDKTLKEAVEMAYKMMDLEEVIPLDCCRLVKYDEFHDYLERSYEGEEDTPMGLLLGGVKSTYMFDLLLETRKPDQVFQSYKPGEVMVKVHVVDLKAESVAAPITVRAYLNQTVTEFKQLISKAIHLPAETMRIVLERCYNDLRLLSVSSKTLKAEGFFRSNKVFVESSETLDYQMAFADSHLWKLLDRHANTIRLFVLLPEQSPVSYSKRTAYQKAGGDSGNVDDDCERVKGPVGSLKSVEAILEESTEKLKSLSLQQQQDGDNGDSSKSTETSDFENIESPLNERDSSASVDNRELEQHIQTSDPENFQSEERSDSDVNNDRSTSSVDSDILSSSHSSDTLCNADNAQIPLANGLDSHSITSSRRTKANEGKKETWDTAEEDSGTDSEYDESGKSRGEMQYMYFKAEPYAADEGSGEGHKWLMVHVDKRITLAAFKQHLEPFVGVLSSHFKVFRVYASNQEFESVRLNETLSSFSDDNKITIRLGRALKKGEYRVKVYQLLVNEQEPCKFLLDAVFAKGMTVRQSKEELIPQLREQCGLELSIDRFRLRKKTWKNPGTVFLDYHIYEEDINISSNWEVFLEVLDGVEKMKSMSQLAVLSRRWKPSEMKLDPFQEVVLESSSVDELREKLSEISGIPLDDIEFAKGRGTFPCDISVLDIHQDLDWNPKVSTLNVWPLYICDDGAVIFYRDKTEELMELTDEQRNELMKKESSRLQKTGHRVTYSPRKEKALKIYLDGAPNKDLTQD
How it was run: as §1

USP48 = molecular target: T3, USP48 (UniProt Q86UV5)
T3 sequence (whole entry): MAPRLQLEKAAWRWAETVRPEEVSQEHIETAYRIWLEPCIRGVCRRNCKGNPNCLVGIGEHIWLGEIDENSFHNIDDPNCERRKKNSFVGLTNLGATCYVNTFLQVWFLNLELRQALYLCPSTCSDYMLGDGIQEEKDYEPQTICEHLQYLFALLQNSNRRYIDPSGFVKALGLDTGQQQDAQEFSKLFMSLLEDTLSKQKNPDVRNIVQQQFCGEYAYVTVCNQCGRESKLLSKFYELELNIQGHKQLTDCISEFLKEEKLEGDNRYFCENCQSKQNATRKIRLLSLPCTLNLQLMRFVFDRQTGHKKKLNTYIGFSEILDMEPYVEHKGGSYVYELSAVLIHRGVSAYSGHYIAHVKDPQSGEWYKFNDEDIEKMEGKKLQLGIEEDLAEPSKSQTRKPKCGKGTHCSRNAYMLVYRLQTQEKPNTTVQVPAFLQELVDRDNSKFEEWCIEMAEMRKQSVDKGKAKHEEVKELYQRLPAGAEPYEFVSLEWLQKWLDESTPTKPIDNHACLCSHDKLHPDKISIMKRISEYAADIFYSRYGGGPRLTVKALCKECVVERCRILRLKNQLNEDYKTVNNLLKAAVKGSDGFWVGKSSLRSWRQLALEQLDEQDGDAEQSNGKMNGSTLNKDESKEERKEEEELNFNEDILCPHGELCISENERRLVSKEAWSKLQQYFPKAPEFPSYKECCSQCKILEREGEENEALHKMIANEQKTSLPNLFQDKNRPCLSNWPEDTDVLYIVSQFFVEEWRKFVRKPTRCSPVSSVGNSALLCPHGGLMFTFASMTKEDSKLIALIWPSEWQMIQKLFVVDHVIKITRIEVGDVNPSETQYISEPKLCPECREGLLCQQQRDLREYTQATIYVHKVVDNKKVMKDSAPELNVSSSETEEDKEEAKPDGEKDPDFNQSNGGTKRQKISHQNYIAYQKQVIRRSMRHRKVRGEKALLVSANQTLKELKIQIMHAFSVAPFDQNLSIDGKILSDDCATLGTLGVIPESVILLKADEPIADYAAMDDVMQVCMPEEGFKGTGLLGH
How it was run: as §1

USP5 = molecular target: T4, USP5 (UniProt P45974)
T4 sequence (whole entry): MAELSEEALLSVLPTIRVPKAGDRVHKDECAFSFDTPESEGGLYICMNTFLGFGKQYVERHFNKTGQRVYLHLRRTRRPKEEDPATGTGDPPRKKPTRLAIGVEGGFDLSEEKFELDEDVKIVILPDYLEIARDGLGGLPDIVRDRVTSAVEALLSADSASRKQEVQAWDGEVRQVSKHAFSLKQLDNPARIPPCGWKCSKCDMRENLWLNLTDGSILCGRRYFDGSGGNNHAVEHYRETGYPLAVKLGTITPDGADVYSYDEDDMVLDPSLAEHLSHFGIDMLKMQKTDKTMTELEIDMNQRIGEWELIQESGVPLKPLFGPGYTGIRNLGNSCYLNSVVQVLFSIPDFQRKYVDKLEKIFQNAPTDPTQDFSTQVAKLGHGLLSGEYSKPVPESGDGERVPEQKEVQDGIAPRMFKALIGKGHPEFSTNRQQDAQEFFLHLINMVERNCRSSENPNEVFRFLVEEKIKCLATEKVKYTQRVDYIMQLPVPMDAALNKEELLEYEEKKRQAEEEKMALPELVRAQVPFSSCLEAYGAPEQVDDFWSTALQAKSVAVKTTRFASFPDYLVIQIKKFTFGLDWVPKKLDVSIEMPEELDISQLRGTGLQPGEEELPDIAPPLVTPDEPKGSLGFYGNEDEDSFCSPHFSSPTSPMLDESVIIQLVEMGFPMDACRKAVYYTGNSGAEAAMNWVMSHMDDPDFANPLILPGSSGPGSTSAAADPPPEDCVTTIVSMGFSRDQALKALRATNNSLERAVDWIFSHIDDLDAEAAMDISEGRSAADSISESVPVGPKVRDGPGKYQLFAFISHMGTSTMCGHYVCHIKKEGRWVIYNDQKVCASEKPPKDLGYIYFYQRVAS
How it was run: as §1

USP54 = USP54 (UniProt Q70EL1)
Sequence of USP54 (Q70EL1 whole entry): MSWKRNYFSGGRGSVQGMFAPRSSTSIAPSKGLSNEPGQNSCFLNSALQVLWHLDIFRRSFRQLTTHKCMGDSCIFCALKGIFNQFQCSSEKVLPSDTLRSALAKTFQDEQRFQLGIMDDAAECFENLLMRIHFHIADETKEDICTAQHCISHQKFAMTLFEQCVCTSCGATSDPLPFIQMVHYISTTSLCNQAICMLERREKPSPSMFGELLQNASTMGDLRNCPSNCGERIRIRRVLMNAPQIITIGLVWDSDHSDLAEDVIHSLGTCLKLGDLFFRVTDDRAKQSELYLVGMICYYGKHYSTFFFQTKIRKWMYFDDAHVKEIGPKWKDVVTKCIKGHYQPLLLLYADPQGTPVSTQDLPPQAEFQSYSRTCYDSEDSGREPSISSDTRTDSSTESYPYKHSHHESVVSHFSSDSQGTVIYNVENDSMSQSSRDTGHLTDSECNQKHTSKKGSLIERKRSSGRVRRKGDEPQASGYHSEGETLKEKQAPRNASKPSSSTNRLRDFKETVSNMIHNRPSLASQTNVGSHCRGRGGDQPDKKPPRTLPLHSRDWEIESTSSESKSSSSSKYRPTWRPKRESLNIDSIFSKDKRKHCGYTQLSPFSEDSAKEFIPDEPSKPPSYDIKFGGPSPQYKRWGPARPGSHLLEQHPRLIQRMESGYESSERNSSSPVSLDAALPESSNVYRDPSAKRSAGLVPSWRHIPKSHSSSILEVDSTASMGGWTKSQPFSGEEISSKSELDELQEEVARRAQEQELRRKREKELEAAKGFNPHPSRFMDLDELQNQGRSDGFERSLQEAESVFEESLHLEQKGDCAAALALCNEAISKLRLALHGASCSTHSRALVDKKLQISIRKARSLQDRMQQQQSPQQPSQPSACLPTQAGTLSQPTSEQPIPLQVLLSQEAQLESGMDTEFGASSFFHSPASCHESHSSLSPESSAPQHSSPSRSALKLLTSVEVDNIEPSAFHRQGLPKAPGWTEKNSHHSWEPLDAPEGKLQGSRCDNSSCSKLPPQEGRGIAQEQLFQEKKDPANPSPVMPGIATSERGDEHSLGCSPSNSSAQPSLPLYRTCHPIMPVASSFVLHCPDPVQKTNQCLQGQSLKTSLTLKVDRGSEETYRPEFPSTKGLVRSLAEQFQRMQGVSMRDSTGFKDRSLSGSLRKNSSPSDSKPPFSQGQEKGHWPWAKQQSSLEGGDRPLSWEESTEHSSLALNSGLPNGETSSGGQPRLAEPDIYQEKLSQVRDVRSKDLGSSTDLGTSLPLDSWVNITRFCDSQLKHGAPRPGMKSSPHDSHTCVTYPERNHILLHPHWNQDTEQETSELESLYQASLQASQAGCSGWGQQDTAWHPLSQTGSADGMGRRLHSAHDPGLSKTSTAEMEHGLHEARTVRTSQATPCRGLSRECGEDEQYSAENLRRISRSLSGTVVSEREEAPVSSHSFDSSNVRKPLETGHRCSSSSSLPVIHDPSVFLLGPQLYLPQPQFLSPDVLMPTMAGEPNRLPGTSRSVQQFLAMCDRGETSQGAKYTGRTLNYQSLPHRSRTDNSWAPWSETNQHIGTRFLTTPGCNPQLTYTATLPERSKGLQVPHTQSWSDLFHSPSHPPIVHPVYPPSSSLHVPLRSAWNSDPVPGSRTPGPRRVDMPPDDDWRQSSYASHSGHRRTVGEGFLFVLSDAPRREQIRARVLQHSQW
How it was run: as §1

USP7 = USP7 (UniProt Q93009)
Sequence of USP7 (Q93009 whole entry, looked up): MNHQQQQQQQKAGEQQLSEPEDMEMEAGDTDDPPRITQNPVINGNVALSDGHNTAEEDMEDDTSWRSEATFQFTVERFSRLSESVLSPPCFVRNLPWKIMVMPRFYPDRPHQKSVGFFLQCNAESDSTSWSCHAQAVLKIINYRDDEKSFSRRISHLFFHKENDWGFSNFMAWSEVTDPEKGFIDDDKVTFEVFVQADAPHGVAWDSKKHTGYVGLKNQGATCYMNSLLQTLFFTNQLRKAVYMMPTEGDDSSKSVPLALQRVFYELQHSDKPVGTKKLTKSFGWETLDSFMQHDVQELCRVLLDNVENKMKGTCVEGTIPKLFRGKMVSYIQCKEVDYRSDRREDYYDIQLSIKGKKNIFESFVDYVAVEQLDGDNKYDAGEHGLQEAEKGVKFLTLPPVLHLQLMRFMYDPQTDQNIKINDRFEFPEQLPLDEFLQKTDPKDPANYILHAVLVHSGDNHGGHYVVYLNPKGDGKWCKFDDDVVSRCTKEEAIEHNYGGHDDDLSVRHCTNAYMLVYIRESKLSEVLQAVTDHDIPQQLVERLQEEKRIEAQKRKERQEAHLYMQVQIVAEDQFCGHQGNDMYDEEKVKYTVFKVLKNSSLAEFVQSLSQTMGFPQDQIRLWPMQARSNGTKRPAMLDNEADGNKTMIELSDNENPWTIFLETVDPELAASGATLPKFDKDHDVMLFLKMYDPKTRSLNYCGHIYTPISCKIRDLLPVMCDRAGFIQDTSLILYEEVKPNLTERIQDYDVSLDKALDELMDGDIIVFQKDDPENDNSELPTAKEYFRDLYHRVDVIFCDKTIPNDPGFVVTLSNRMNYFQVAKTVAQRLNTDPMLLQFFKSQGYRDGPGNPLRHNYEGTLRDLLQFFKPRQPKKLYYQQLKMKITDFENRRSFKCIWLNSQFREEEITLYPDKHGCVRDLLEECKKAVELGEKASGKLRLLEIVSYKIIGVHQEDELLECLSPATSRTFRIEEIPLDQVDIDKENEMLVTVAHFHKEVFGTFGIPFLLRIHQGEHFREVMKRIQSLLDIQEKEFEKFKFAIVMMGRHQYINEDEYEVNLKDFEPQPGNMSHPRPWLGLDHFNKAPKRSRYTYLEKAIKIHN
How it was run: as §1

USP8 = molecular target: T5, USP8 (UniProt P40818)
T5 sequence (whole entry): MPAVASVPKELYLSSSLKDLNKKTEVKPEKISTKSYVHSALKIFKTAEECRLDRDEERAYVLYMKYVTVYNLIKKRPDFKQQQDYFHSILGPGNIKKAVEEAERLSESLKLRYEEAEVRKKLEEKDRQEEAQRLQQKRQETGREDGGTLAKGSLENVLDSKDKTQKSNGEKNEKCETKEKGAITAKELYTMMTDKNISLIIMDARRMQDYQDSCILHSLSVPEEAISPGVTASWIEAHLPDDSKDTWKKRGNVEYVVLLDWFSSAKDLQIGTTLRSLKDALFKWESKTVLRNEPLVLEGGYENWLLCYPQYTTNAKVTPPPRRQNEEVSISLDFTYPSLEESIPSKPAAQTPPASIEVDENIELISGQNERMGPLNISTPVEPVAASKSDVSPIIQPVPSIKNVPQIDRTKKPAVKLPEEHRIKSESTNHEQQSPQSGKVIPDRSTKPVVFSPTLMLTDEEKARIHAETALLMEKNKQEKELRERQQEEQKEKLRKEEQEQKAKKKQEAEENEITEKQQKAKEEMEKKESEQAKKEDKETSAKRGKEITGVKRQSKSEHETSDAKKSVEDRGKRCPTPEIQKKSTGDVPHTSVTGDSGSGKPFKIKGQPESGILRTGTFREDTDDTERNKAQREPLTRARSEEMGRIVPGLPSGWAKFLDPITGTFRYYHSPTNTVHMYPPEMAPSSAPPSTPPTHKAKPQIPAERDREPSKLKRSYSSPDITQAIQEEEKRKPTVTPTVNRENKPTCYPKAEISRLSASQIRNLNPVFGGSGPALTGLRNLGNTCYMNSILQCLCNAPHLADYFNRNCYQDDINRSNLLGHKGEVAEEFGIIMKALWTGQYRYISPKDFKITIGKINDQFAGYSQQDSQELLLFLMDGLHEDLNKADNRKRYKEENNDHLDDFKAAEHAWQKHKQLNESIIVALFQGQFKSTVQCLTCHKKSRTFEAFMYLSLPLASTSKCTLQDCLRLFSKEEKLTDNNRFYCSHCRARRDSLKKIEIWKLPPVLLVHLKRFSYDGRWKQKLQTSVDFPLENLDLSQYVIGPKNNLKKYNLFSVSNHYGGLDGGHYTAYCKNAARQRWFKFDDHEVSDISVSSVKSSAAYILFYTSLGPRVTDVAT
How it was run: as §1

USP9X = USP9X (UniProt Q93008)
How it was run: as §1

UniProt O00487 = molecular target: UniProt O00487
Sequence of UniProt O00487 (O00487 whole entry): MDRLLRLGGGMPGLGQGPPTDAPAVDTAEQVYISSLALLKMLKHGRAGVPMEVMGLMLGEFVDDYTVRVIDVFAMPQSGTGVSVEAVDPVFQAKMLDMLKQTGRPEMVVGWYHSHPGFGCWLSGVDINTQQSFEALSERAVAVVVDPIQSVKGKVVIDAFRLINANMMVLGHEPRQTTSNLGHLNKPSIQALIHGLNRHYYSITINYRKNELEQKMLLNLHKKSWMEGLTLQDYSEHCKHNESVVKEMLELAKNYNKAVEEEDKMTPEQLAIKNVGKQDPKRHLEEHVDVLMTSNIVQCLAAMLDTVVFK
How it was run: as §1

Measured: log2 ratio of Biotin-Ahx-Ub-VS probe labelling

O=C(CCl)Nc1cccc2ncccc12
inactive: USP42 0.41 | USP46 0.096 | USP47 0.325 | USP48 -0.121 | USP5 0.466 | USP54 -0.107 | USP7 -0.116 | USP8 -0.176 | USP9X -0.112 | UniProt O00487 0.0189
